PubChem BioAssay (NCATS)
Several values for one entry are separate records, joined by “and”; a condition that tells them apart may be missing. Equal values may be shown once. Records with an inconclusive call do not appear. A structure can be active in one record and inactive in another. Activity calls are given as the source filed them. The call rests on the fitted dose curve; in most records, active means well fitted curve in the direction sought with a large enough effect; inconclusive means small, poorly fitted or top-dose-only effect, or another doubt; inactive means no such curve, though single readings can be large; an effect the other way counts as inactive or inconclusive.

How the values were obtained:
[1] = test system: SC27B; assay: qHTS profiling for inhibitors of Plasmodium falciparum proliferation (AID 504749); further: nearly all actives have a fitted effect of over 60% in size; settings: P. falciparum in erythrocytes, SYBR Green DNA, 72 h; series mostly up to 28.7 µM
Summary of the method: (§1)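 Readout was DNA-dye fluorescence from lysed cultures, ex 485/em 535 nm. Parasitized red cells had grown 72 h with compound; data scaled between 0.29 uM artemisinin and DMSO wells and corrected using vehicle-only plates.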

[2] = test system: TAB109; assay: as above; settings: P. falciparum in erythrocytes, SYBR Green DNA, 72 h; series mostly up to 28.7 µM
Summary of the method: as §1

[3] = test system: TAB113; assay: as above; settings: P. falciparum in erythrocytes, SYBR Green DNA, 72 h; series mostly up to 28.7 µM
Summary of the method: as §1

[4] = test system: W2; assay: as above; settings: P. falciparum in erythrocytes, SYBR Green DNA, 72 h; series mostly up to 28.7 µM
Summary of the method: as §1

[5] = test system: CRL-7250; assay: Cytotoxic Profiling of Annotated Libraries Using Quantitative High-Throughput Screening (AID 1296008); settings: Five cell lines viability, CellTiter-Glo ATP luminescence, 48-72 h; max response: stronger effect = lower value; further: nearly all actives have a fitted effect of over 60% in size; on max response: on the % scale 0 is the no-effect control and ±100 the full control effect
Summary of the method: (§2)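 Cells exposed to compounds for 48 or 72 hr at 37 degrees Celsius. Viability read as ATP-coupled luminescence with CellTiter-Glo after 10 min at room temperature.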

[6] = test system: HEK293; assay: as above; settings: Five cell lines viability, CellTiter-Glo ATP luminescence, 48-72 h; max response: stronger effect = lower value
Summary of the method: as §2

[7] = test system: HaCat; assay: as above; settings: Five cell lines viability, CellTiter-Glo ATP luminescence, 48-72 h; max response: stronger effect = lower value
Summary of the method: as §2

[8] = test system: KB-3-1; assay: as above; settings: Five cell lines viability, CellTiter-Glo ATP luminescence, 48-72 h; max response: stronger effect = lower value
Summary of the method: as §2

[9] = test system: HACAT; assay: qHTS assay to identify novel small-molecules to repurpose for Merkel cell carcinoma treatment (AID 1296009); settings: MCC and control cell lines, CellTiter-Glo viability, 72 h; at 44.8 µM (top of the series) unless noted; further: nearly all actives have a fitted effect of over 60% in size
Summary of the method: (§3)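 Cells were incubated with compound for 72 hr at 37 degree celsius before CellTiter-Glo addition. Luminescence was normalized with no-cell wells as full cytotoxicity and DMSO as baseline.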

[10] = test system: MCC-13; assay: as above; settings: MCC and control cell lines, CellTiter-Glo viability, 72 h; series mostly up to 46 µM
Summary of the method: as §3

[11] = test system: MCC-26; assay: as above; settings: MCC and control cell lines, CellTiter-Glo viability, 72 h; series mostly up to 46 µM
Summary of the method: as §3

[12] = test system: MKL-1; assay: as above; settings: MCC and control cell lines, CellTiter-Glo viability, 72 h; series mostly up to 46 µM
Summary of the method: as §3

[13] = test system: MKL-2; assay: as above; settings: MCC and control cell lines, CellTiter-Glo viability, 72 h; series mostly up to 46 µM
Summary of the method: as §3

[14] = test system: UISO; assay: as above; settings: MCC and control cell lines, CellTiter-Glo viability, 72 h; series mostly up to 46 µM
Summary of the method: as §3

[15] = test system: WaGa; assay: as above; settings: MCC and control cell lines, CellTiter-Glo viability, 72 h; series mostly up to 46 µM
Summary of the method: as §3

[16] = test system: C33A; assay: Primary qHTS to identify gynecologic anti-cancer compounds using libraries of approved drugs and bioactive compounds (AID 1345084); settings: Gynecologic cancer cell panel viability, ATPlite luminescence, 48 h; series mostly up to 57.5 µM; further: nearly all actives have a fitted effect of over 55% in size
Summary of the method: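 Five-concentration response, 48 h; readout is ATP-driven luciferase luminescence.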

[17] = test system: TAB165; assay: qHTS profiling for inhibitors of Plasmodium falciparum proliferation (AID 504749); further: nearly all actives have a fitted effect of over 60% in size; settings: P. falciparum in erythrocytes, SYBR Green DNA, 72 h; series mostly up to 28.7 µM
Summary of the method: as §1

[18] = test system: NIH3T3; assay: Cytotoxic Profiling of Annotated Libraries Using Quantitative High-Throughput Screening (AID 1296008); settings: Five cell lines viability, CellTiter-Glo ATP luminescence, 48-72 h; max response: stronger effect = lower value; further: nearly all actives have a fitted effect of over 60% in size; on max response: on the % scale 0 is the no-effect control and ±100 the full control effect
Summary of the method: as §2

[19] = test system: NIH3T3; assay: qHTS assay to identify novel small-molecules to repurpose for Merkel cell carcinoma treatment (AID 1296009); settings: MCC and control cell lines, CellTiter-Glo viability, 72 h; at 44.8 µM (top of the series) unless noted; further: nearly all actives have a fitted effect of over 60% in size
Summary of the method: as §3
Potency means the concentration at half of the fitted maximal effect.

CC[C@]1(O)C[C@H]2CN(CCc3c([nH]c4ccccc34)[C@@](C(=O)OC)(c3cc4c(cc3OC)N(C=O)[C@H]3[C@@](O)(C(=O)OC)[C@H](OC(C)=O)[C@]5(CC)C=CCN6CC[C@]43[C@@H]65)C2)C1
inactive: outcome [7] | outcome [9]
active: Potency [1] 1580 nM | Potency [2] 2000 nM | Potency [3] 2510 nM | Potency [4] 338 nM | Potency [5] 29.6 nM and 211 nM | Potency [6] 14.8 nM and 150 nM | Potency [8] 1.7 nM and 1.84 µM | Potency [10] 209 nM and 376 nM | Potency [11] 46.9 nM | Potency [12] 9.3 nM and 33.5 nM | Potency [13] 11.9 nM | Potency [14] 3 nM and 21.1 nM | Potency [15] 3.3 nM and 26.6 nM | Potency [16] 631 nM

Cc1c(OCC(F)(F)F)ccnc1CS(=O)c1nc2ccccc2[nH]1 (centres undefined)
inactive: Potency [1] | Potency [2] | Potency [3] | Potency [17] | max response [5] -8.7% and 2.17% | max response [6] 3.36% | outcome [7] | max response [8] -13.1% and -5.17% | max response [18] 1.81% and 4.74% | outcome [9] | Potency [10] | Potency [11] | Potency [12] | Potency [13] | Potency [14] | Potency [15] | Potency [16]

CC(C)(S)[C@@H](N)C(=O)O
inactive: Potency [1] | Potency [2] | Potency [3] | Potency [17] | Potency [4] | max response [5] 1.05% | max response [6] 2.4% | outcome [7] | outcome [18] | outcome [9] | Potency [10] | Potency [11] | Potency [12] | Potency [13] | outcome [19] | Potency [14] | Potency [15]

CCOC(=O)C1=C[C@@H](OC(CC)CC)[C@H](NC(C)=O)[C@@H](N)C1
inactive: max response [5] 0.667% | max response [6] -4.58% | max response [7] 1.74% | max response [8] 14.9% and 5.96% | outcome [18] | Potency [10] | Potency [12] | Potency [13] | outcome [19] | Potency [14] | Potency [15]

COC(=O)C1=C(C)NC(C)=C(C(=O)OC(C)C)C1c1cccc2nonc12 (centres undefined)
inactive: max response [5] -24.3% | max response [6] -10.7% | max response [7] -5.13% and 3.88% | max response [8] 5.12% and -6.21% | max response [18] 1.63% | Potency [10] | Potency [12] | Potency [13] | Potency [14] | Potency [15] | Potency [16]

Oc1ccc(-c2nc(-c3ccc(F)cc3)c(-c3ccncc3)[nH]2)cc1
inactive: max response [5] -11.9% | max response [7] -6.19% | outcome [8] | outcome [18] | Potency [10] | Potency [11] | outcome [19] | Potency [14]
active: Potency [6] 11.8 µM | Potency [13] 20900 nM

C[C@@H](c1ncncc1F)[C@](O)(Cn1cncn1)c1ccc(F)cc1F
inactive: max response [5] -18.6% | max response [6] -20.1% | outcome [7] | max response [8] -4.61% | max response [18] -4.26% | outcome [9] | Potency [10] | Potency [11] | Potency [12] | Potency [13] | Potency [14] | Potency [15]

Nc1cccc2c1CN(C1CCC(=O)NC1=O)C2=O (centres undefined)
inactive: Potency [1] | Potency [2] | Potency [3] | Potency [17] | Potency [4] | max response [5] -16.9% and -19.4% | max response [6] 2.44% and -8.05% | max response [7] -19.3% and -22.9% | max response [8] 2.15% and 5.39% | max response [18] 1.1% and -1.07% | Potency [10] | Potency [11] | Potency [12] | Potency [13] | Potency [14] | Potency [16]

N=C(N)c1ccc2cc(OC(=O)c3ccc(N=C(N)N)cc3)ccc2c1
active: Potency [4] 6750 nM
inactive: max response [5] -0.158% and -1.28% | max response [6] -23.8% and 0.182% | max response [7] -5.52% and -24.6% | max response [8] 12.9% | max response [18] -7.31% and -12.8% | Potency [10] | Potency [11] | Potency [12] | Potency [14] | Potency [16]
inactive and 26.6 µM (active): Potency [15]

CCOC(=O)C1=C(O)C(=O)N(Cc2ccccc2)C1
inactive: max response [5] 2.77% | max response [6] -14.6% | max response [7] 2.45% | max response [8] 3.01% | outcome [18] | Potency [10] | Potency [12] | Potency [13] | outcome [19] | Potency [14] | Potency [15]

CC(C)C[C@H](NC(=O)[C@H](Cc1ccccc1)NC(=O)c1cnccn1)B(O)O
active: Potency [5] 59.6 nM and 51.7 nM | Potency [6] 47.3 nM and 41.1 nM | Potency [7] 188 nM | Potency [8] 58 nM and 105 nM | Potency [18] 53.1 nM and 11.6 nM | Potency [12] 26.6 nM | Potency [13] 6 nM | Potency [14] 26.6 nM | Potency [15] 16.8 nM | Potency [16] 100 nM

CCOC(=O)C(C)Oc1cccc2c(=O)n(CC(=O)Nc3ccc4c(c3)OCCO4)ccc12 (centres undefined)
inactive: max response [5] 3.46% | max response [6] -23.2% | outcome [7] | outcome [8] | max response [18] 0.733% | outcome [9] | Potency [10] | Potency [11] | Potency [12] | Potency [14] | Potency [15]

O=C(OC1C[C@H]2CC[C@@H](C1)[N+]21CCCC1)C(O)(c1ccccc1)c1ccccc1 (some centres undefined)
inactive: max response [5] 4.02% | max response [6] 3.35% | max response [7] 1.67% | max response [8] 8.48% and 5.72% | max response [18] -8.22% | Potency [10] | Potency [11] | Potency [12] | Potency [13] | Potency [14] | Potency [15] | Potency [16]
active: Potency [2] 3550 nM | Potency [17] 3980 nM | Potency [4] 1690 nM
